# Data from PubChem BioAssay (EPA / NIEHS).
# Records with an inconclusive call do not appear. The source made the active and inactive calls. How the source made its calls: active means hit-call score of the fitted dose curve at least 0.9, where 1 is the maximum; inconclusive means response in the unintended direction; inactive means score below 0.9.
# Tests used:
# [1] = target: rat Histamine Receptor (H3), Hrh3 (gene 85268) (UniProt Q9QYN8); assay: NVS_GPCR_rH3: NovaScreen (NVS) G Protein-Coupled Receptor Assay for rat Histamine Receptor (H3) (AID 2283303)
# Outline: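 Filter-binding radioligand competition on rat forebrain membranes, 1 h incubation; compounds screened at 25 µM in duplicate and followed in concentration series to 50 µM, loss of bound signal vs DMSO.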
# [2] = target: rat Neurokinin-1 Receptor (NK1), Tacr1 (gene 24807) (UniProt P14600); assay: NVS_GPCR_rNK1: NovaScreen (NVS) G Protein-Coupled Receptor Assay for rat Neurokinin-1 Receptor (NK1) (AID 2283309)
# Sequence of rat Neurokinin-1 Receptor (NK1), Tacr1 (gene 24807) (P14600 whole entry, looked up): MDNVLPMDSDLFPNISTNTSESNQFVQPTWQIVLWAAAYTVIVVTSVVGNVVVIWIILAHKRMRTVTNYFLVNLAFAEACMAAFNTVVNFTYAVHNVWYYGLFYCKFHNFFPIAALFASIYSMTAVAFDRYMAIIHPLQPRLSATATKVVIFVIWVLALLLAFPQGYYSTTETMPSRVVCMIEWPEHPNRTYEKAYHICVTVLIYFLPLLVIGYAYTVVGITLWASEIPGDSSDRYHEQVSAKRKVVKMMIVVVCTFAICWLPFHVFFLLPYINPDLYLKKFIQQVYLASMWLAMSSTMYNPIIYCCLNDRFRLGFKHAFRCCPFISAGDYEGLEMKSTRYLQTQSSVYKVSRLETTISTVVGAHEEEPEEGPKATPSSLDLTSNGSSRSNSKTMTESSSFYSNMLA
# Outline: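 Competitive radioligand binding to NK1 in rat submaxillary membranes, 1 h incubation, filtration and scintillation read-out. Compounds first screened at 25 uM in duplicate, then concentration-response for actives; signal loss relative to DMSO.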
# [3] = target: rat Opioid Receptor, Non-selective Sodium (Na+) Binding, Oprm1 (gene 25601) (UniProt P33535); assay: NVS_GPCR_rOpiate_NonSelectiveNa: NovaScreen (NVS) G Protein-Coupled Receptor Assay for rat Opioid Receptor, Non-selective Sodium (Na+) Binding (AID 2283311)
# Sequence of rat Opioid Receptor, Non-selective Sodium (Na+) Binding, Oprm1 (gene 25601) (P33535 whole entry, looked up): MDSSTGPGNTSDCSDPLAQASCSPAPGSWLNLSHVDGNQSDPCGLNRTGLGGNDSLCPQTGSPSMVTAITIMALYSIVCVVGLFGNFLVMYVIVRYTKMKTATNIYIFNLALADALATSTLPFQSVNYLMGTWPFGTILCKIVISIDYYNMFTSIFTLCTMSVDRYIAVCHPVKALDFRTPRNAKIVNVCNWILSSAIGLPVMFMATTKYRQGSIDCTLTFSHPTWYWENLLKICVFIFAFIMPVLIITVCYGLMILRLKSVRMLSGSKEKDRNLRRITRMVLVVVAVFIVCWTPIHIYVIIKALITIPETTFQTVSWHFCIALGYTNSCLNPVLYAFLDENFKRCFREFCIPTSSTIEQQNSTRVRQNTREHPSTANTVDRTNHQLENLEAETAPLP
# Outline: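 Filtration radioligand binding on rat forebrain membrane preparations, read 1.5 h after dosing. Single-concentration 25 µM primary screen in duplicate, followed by singleton concentration series to 50 µM max for actives; DMSO baseline.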
# [4] = target: rat Neonicotinoid receptor (NNR), Chrna7 (gene 25302) (UniProt Q05941); assay: NVS_LGIC_rNNR_BungSens: NovaScreen (NVS) Ligand-Gated Ion Channel Assay for rat Neonicotinoid receptor (NNR) (AID 2283315)
# Sequence of rat Neonicotinoid receptor (NNR), Chrna7 (gene 25302) (Q05941 whole entry, looked up): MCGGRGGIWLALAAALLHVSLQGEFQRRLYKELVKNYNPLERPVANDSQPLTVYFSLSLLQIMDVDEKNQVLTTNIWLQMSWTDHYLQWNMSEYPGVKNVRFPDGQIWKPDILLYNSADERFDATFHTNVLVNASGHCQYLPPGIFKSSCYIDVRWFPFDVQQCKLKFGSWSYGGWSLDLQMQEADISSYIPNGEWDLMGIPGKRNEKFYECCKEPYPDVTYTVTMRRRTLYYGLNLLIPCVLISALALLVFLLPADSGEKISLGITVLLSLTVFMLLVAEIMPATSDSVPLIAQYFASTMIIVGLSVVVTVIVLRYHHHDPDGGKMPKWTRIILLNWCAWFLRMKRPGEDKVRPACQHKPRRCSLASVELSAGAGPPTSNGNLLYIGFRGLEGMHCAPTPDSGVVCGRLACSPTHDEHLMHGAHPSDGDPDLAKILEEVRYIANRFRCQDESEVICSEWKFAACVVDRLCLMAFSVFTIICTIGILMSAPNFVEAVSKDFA
# Outline: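 Rat cortical membrane preparation incubated 2.5 h with tritiated or iodinated radioligand and test chemical. Bound radioactivity was filtered and counted by scintillation, and displacement was analysed against DMSO.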
# [5] = target: Sodium channel protein type 1 subunit alpha (Rattus norvegicus) (UniProt P04774); assay: NVS_IC_rNaCh_site2: NovaScreen (NVS) Ion Channel Assay for rat Sodium Channel, Site 2 (NaCh) (AID 2283322);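 further: hit means loss of radioligand binding signal relative to DMSO so AC50 marks displacement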
# Outline: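 Initial duplicate single-point testing at 25 uM, followed by concentration-response runs for actives. Binding of radioligand to rat forebrain membranes quantified after 1 h via filter-based radiodetection.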
# [6] = target: rat Glutamate, NMDA Agonist Site (GluNMDA), Grin1 (gene 24408) (UniProt P35439); assay: NVS_LGIC_rGluNMDA_Agonist: NovaScreen (NVS) Ligand-Gated Ion Channel Assay for rat Glutamate, NMDA Agonist Site (GluNMDA) (AID 2283327)
# Outline: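 Radioligand displacement at the agonist site on rat forebrain membrane preparations, read by filter scintillation after 1 h. Chemicals were first run at 25 uM in duplicate; those passing threshold were titrated to a 50 uM maximum.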
# [7] = target: rat Adrenergic Receptor, Alpha 2 (Adra2), Non-selective Binding, Adra2a (gene 25083) (UniProt P22909); assay: NVS_GPCR_rAdra2_NonSelective: NovaScreen (NVS) G Protein-Coupled Receptor Assay for rat Adrenergic Receptor, Alpha 2 (Adra2), Non-selective Binding (AID 2283299)
# Sequence of rat Adrenergic Receptor, Alpha 2 (Adra2), Non-selective Binding, Adra2a (gene 25083) (P22909 whole entry, looked up): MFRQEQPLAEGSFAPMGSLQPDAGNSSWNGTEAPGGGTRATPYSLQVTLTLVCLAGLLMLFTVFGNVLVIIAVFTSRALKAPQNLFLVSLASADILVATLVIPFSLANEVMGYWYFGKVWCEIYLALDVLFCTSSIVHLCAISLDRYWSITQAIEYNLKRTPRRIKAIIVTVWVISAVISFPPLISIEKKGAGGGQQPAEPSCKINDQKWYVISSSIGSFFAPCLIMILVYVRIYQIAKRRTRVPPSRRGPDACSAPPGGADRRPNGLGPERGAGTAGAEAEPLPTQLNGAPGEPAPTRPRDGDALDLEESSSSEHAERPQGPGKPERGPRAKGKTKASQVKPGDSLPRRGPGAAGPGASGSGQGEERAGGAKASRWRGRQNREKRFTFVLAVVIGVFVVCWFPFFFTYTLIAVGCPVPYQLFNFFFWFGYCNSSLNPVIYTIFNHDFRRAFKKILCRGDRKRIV
# Outline: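 Filter-based scintillation counting of radioligand binding to rat cortical membrane receptors, measured 1.25 hours post-dosing; loss of signal versus DMSO indicates displacement. Initial single-concentration duplicate at 25 uM, then concentration series.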
# [8] = target: rat Somatostatin Receptor (SST), Sstr1 (gene 25033) (UniProt P28646); assay: NVS_GPCR_rSST: NovaScreen (NVS) G Protein-Coupled Receptor Assay for rat Somatostatin Receptor (SST) (AID 2283314)
# Sequence of rat Somatostatin Receptor (SST), Sstr1 (gene 25033) (P28646 whole entry, looked up): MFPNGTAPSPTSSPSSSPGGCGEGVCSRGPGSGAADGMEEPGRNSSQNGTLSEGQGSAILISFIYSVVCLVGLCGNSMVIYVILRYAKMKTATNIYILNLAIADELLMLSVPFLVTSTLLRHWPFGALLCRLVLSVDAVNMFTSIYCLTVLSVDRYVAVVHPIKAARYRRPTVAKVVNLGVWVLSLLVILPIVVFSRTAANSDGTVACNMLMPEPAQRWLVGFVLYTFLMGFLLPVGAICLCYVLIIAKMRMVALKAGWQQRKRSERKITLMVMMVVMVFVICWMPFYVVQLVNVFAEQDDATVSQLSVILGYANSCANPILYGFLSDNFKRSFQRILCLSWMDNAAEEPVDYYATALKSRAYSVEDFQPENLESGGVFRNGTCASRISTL
# Outline: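 Single-concentration duplicate screen (25 uM), then concentration-response up to 50 uM for chemicals passing a threshold such as 30% inhibition. Membranes came from rat forebrain. Binding was measured 1 h post-dose by filter radiodetection and scintillation, relative to DMSO.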
# [9] = target: rat Vasopressin 1 Receptor (V1), Avpr1a (gene 25107) (UniProt P30560); assay: NVS_GPCR_rV1: NovaScreen (NVS) G Protein-Coupled Receptor Assay for rat Vasopressin 1 Receptor (V1) (AID 2283316)
# Sequence of rat Vasopressin 1 Receptor (V1), Avpr1a (gene 25107) (P30560 whole entry, looked up): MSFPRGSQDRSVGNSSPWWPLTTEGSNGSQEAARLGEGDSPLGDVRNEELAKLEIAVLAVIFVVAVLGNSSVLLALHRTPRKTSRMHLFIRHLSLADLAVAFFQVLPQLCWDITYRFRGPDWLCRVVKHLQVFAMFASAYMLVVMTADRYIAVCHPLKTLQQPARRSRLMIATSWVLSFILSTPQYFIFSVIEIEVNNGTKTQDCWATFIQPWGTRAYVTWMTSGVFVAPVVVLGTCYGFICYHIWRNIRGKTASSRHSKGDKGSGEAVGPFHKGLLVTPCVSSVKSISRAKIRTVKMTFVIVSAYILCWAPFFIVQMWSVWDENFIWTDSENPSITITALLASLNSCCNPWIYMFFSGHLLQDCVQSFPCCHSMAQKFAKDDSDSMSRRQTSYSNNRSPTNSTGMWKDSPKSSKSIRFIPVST
# Outline: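 Concentration-response up to 50 uM for chemicals passing a threshold such as 30% inhibition in an initial duplicate 25 uM screen. Displacement of radioligand from rat liver membranes measured after 1.5 h by filtration and scintillation.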
# [10] = target: rat Opioid Receptor, Non-selective Binding, Oprm1 (gene 25601) (UniProt P33535); assay: NVS_GPCR_rOpiate_NonSelective: NovaScreen (NVS) G Protein-Coupled Receptor Assay for rat Opioid Receptor, Non-selective Binding (AID 2283318)
# Sequence of rat Opioid Receptor, Non-selective Binding, Oprm1 (gene 25601) (P33535 whole entry, looked up): as the sequence (P33535 whole entry, looked up) above
# Outline: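 Filter-based radioligand displacement using rat forebrain membrane preparations, measured 1.5 h post-dosing. Single-concentration duplicate screen at 25 uM, follow-up in concentration series; activity taken as signal loss relative to DMSO.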
# [11] = NVS_IC_rCaDHPRCh_L: NovaScreen (NVS) Ion Channel Assay for rat Calcium Channel, Type L, Dihydropyridine Site (CaDHPRCh_L) (AID 2283320)
# Outline: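 Rat cortex membrane preparation; dihydropyridine-site radioligand displacement read 1 h post-dose by filtration and scintillation. Primary single-point screen 25 uM in duplicate, then concentration series to 50 uM maximum; DMSO as negative control.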
# [12] = target: rat Glutamate Metabotropic Receptor 5 (MGluR5), Grm5 (gene 24418) (UniProt P31424); assay: NVS_GPCR_rmMGluR5: NovaScreen (NVS) G Protein-Coupled Receptor Assay for rat Glutamate Metabotropic Receptor 5 (MGluR5) (AID 2283307)
# Outline: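 Compounds first screened in duplicate at 25 uM, then in concentration series up to 50 uM if over threshold. Radioligand displacement on rat whole-brain membranes, filtration and scintillation counting after 1.5 h; binding loss relative to DMSO.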
# [13] = target: rat Neurokinin-3 Receptor (NK3), Tacr3 (gene 24808) (UniProt P16177); assay: NVS_GPCR_rNK3: NovaScreen (NVS) G Protein-Coupled Receptor Assay for rat Neurokinin-3 Receptor (NK3) (AID 2283310)
# Sequence of rat Neurokinin-3 Receptor (NK3), Tacr3 (gene 24808) (P16177 whole entry, looked up): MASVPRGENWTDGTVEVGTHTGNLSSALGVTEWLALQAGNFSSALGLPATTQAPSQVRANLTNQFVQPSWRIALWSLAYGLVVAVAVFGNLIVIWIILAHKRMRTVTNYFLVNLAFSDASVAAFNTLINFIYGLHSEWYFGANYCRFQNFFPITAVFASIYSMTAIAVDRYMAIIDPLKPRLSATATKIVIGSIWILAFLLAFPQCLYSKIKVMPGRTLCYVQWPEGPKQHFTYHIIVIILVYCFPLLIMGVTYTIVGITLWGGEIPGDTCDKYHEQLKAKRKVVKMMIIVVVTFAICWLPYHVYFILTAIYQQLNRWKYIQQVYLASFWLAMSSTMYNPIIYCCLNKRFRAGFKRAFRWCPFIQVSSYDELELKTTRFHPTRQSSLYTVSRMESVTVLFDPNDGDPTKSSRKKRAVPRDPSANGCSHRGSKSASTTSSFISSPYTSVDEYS
# Outline: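 Filter-based radioligand displacement on rat cortex membrane preparations, read by scintillation 2 h post-dose. Chemicals first tested in duplicate at 25 uM; actives followed up in concentration series with a 50 uM maximum.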
# [14] = target: rat Gamma-Aminobutyric Acid Type A Receptor, Non-Selective (GABAR-NonSelective), Gabra1 (gene 29705) (UniProt P62813); assay: NVS_LGIC_rGABAR_NonSelective: NovaScreen (NVS) Ligand-Gated Ion Channel Assay for rat Gamma-Aminobutyric Acid Type A Receptor, Non-Selective (GABAR-NonSelective) (AID 2283326)
# Sequence of rat Gamma-Aminobutyric Acid Type A Receptor, Non-Selective (GABAR-NonSelective), Gabra1 (gene 29705) (P62813 whole entry, looked up): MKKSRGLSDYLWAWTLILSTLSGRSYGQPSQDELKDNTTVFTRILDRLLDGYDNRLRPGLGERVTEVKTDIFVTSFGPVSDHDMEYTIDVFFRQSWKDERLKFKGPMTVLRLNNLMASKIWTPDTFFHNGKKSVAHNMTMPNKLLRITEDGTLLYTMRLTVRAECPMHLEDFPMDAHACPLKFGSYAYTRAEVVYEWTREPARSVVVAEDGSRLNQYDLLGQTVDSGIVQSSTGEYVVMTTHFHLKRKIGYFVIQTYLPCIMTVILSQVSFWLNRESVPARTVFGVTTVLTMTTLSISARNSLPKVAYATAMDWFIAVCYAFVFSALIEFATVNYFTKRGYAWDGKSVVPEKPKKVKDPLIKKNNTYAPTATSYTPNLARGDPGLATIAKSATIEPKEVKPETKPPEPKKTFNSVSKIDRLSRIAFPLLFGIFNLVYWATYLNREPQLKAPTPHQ
# Outline: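 Compounds were first screened in duplicate at 25 uM, with actives run as singleton concentration series (max 50 uM). Binding of a radioligand to rat whole-brain GABA-A preparation was measured by filtration and scintillation counting after 1 h, DMSO baseline.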
# [15] = target: Metabotropic glutamate receptor 1 (Rattus norvegicus) (UniProt P23385); assay: NVS_GPCR_rmMGluR1: NovaScreen (NVS) G Protein-Coupled Receptor Assay for rat Glutamate Metabotropic Receptor 1 (MGluR1) (AID 2283305)
# Outline: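 Binding to native receptor from rat cerebellum extract, measured as displacement of a radioligand (scintillation counting, filter separation) after 1 hour. Compounds tested at 25 uM in duplicate, then titrated to a 50 uM maximum.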
# [16] = target: rat Glutamate, AMPA Site (AMPA), Gria1 (gene 50592) (UniProt P19490); assay: NVS_LGIC_rAMPA: NovaScreen (NVS) Ligand-Gated Ion Channel Assay for rat Glutamate, AMPA Site (AMPA) (AID 2283324)
# Sequence of rat Glutamate, AMPA Site (AMPA), Gria1 (gene 50592) (P19490 whole entry, looked up): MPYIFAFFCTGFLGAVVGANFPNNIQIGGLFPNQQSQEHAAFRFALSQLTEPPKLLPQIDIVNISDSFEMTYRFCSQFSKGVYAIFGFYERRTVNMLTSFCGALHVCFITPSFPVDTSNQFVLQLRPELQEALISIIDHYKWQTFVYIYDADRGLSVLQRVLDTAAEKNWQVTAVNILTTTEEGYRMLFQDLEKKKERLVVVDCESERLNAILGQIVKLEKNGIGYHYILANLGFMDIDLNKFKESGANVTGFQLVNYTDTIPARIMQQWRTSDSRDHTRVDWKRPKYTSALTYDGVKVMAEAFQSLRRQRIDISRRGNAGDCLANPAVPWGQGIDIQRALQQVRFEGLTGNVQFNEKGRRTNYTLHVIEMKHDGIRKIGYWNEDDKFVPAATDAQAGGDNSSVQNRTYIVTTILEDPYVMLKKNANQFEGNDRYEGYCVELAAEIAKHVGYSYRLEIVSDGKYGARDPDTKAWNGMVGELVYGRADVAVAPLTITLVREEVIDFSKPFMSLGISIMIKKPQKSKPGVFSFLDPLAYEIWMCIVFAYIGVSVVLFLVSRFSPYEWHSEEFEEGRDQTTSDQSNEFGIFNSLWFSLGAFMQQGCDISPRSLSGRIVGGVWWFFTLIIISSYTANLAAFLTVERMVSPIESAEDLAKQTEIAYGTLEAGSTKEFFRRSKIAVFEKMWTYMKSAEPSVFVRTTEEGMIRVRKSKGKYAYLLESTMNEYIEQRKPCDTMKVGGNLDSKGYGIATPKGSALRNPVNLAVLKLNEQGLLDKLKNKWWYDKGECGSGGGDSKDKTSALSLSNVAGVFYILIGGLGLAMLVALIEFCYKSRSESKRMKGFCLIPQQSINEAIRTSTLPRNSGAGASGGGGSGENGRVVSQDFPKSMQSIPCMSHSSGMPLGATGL
# Outline: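 Screening at 25 uM in duplicate preceded concentration series reaching 50 uM for qualifying compounds. Radioligand displacement on rat forebrain membranes, 1 h, filter-based scintillation readout; reduced binding relative to DMSO.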
# [17] = target: human Serotonin, 5-Hydroxytryptamine Receptor 3 (5HT3), HTR3A (gene 3359) (UniProt P46098); assay: NVS_LGIC_h5HT3: NovaScreen (NVS) Ligand-Gated Ion Channel Assay for human Serotonin, 5-Hydroxytryptamine Receptor 3 (5HT3) (AID 2283325)
# Outline: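 Initially tested at 25 uM in duplicate, then up to 50 uM in concentration-response for actives, compounds competed with a radioligand for HEK293-derived human 5-HT3 receptor. Bound counts were measured by filtration and scintillation at 1 h; loss of signal versus DMSO.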
# [18] = target: bovine Gamma-Aminobutyric Acid Type A Receptor BDZ, alpha 5 site (GABARa5), GABRA5 (gene 523515) (UniProt Q08E50); assay: NVS_LGIC_bGABARa5: NovaScreen (NVS) Ligand-Gated Ion Channel Assay for bovine Gamma-Aminobutyric Acid Type A Receptor BDZ, alpha 5 site (GABARa5) (AID 2283323)
# Outline: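 Tested first in duplicate at a single 25 uM, with hits re-run in concentration series to a 50 uM maximum. Bovine hippocampal membranes; specific radioligand displacement measured by filter scintillation counting 1 hr post-dose.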
compound,measurement,setting,value
COc1cc(C(=O)NC2CCN(C)CC2)ccc1Nc1ncc2c(n1)N(C1CCCC1)CC(F)(F)C(=O)N2C,AC50,[1],3.19 µM (active)
same,AC50,[2],13.9 µM (active)
same,outcome,[3],inactive
same,outcome,[4],inactive
same,AC50,[5],2.03 µM (active)
same,AC50,[6],11.5 µM (active)
NCc1cccc(C2CCN(C(=O)c3ccc(C#Cc4ccccc4F)o3)CC2)c1,AC50,[7],14.4 µM (active)
same,AC50,[3],11.2 µM (active)
same,AC50,[8],15 µM (active)
same,outcome,[9],inactive
same,AC50,[10],12.1 µM (active)
same,AC50,[11],21.1 µM (active)
same,AC50,[5],2.68 µM (active)
O=CCCCC=O,outcome,[12],inactive
CCN(Cc1cccnc1)C(=O)c1cccc(Cl)c1[C@]1(C)C(=O)N(Cc2ccc(OC)cc2OC)c2ccc(Cl)cc21,AC50,[7],6.92 µM (active)
same,AC50,[2],23.6 µM (active)
same,AC50,[13],9.75 µM (active)
same,AC50,[3],13.9 µM (active)
same,AC50,[9],29 µM (active)
same,AC50,[10],5.25 µM (active)
same,AC50,[11],5.48 µM (active)
same,AC50,[5],17.5 µM (active)
same,AC50,[14],16.8 µM (active)
COc1ccc2cc(S(=O)(=O)N[C@H](CC(=O)N[C@H](Cc3ccc(CN4[C@H](C)CCC[C@@H]4C)cc3)C(=O)N(C)C(C)C)c3ccc4c(c3)OCO4)ccc2c1,AC50,[7],23.9 µM (active)
same,AC50,[2],11.4 µM (active)
same,AC50,[13],8.07 µM (active)
same,AC50,[3],4.72 µM (active)
same,AC50,[8],5.07 µM (active)
same,outcome,[4],inactive
same,outcome,[9],inactive
same,AC50,[10],17.7 µM (active)
same,AC50,[11],21.5 µM (active)
same,AC50,[5],5.03 µM (active)
same,AC50,[14],11.2 µM (active)
O=c1[nH]sc2ccccc12,AC50,[7],1.55 µM (active)
same,AC50,[15],35.9 µM (active)
same,outcome,[8],inactive
same,AC50,[10],19.6 µM (active)
same,outcome,[16],inactive
Clc1cc(Cl)c2c(c1)N=C1CCCCCN1C2,AC50,[7],1.57 µM (active)
same,AC50,[4],5.61 µM (active)
same,AC50,[10],7.31 µM (active)
same,AC50,[5],6.64 µM (active)
same,AC50,[17],12.5 µM (active)
O=C1CCC(C2CCCCC2)CC1,outcome,[4],inactive
CCCCCCCCCC(=O)O,outcome,[16],inactive
CC[C@H](NC(=O)c1cc(F)ccc1NS(=O)(=O)c1cccc2cccnc12)c1ccccc1,outcome,[2],inactive
same,outcome,[5],inactive
CCCCCCCCOC(=O)c1cc(O)c(O)c(O)c1,outcome,[13],inactive
same,AC50,[5],17.7 µM (active)
C[C@]12CC[C@@H]3c4ccc(O)cc4CC[C@H]3[C@@H]1CCC2=O,AC50,[3],13.9 µM (active)
Cc1cc2c(cc1C(F)(F)F)N(C(=O)Nc1ccc(Oc3cccnc3C)nc1)CC2,AC50,[14],8.52 µM (active)
CCCOC(=O)c1cc(O)c(O)c(O)c1,AC50,[13],7.59 µM (active)
CC(C)(O)c1ccc(CNC(=O)c2cccnc2Oc2ccc3nonc3c2)cc1,outcome,[18],inactive
same,outcome,[17],inactive
CCCCCCCCN(C)CCCCCCCC,AC50,[11],16.4 µM (active)
same,AC50,[5],11.8 µM (active)
Clc1ccccc1C(c1ccccc1)(c1ccccc1)n1ccnc1,outcome,[3],inactive
same,AC50,[9],36.5 µM (active)
same,outcome,[10],inactive
CC(O)CC(C)(C)O (configuration not stated),outcome,[13],inactive
same,outcome,[3],inactive
same,outcome,[5],inactive
O=C(O)Cn1c(=O)n(Cc2ccc(Br)cc2F)c(=O)c2ccc(Cl)cc21,outcome,[6],inactive
C[C@]12CC[C@@H]3c4ccc(O)cc4CC[C@H]3[C@@H]1CC[C@H]2O,outcome,[3],inactive
CCCCOC(=O)c1ccc(O)cc1,AC50,[3],25 µM (active)
same,outcome,[16],inactive
CC(C)(c1cc(Br)c(O)c(Br)c1)c1cc(Br)c(O)c(Br)c1,outcome,[3],inactive
CN(C[C@@H](CC[N+]12CCC(C3CCCCC3)(CC1)CC2)c1ccc(Cl)c(Cl)c1)C(=O)c1cc(C(F)(F)F)cc(C(F)(F)F)c1,AC50,[2],0.403 µM (active)
same,AC50,[13],5.47 µM (active)
same,AC50,[3],12.5 µM (active)
same,AC50,[10],35.5 µM (active)
same,outcome,[16],inactive
same,AC50,[6],38.2 µM (active)
O=c1c(-c2ccc(O)cc2)coc2cc(O)cc(O)c12,outcome,[3],inactive
Cc1c2ccccc2c(C)c2c1ccc1ccccc12,AC50,[9],25 µM (active)
O=C1O[C@H]([C@@H](O)CO)C(O)=C1O,AC50,[9],6.57 µM (active)
same,outcome,[6],inactive
CC(C)(C)c1csc(-c2cc3cc(OCc4ccccc4CC(=O)O)ccc3o2)n1,outcome,[2],inactive
same,outcome,[4],inactive
OC12N=C(c3ccccc3)SC1Cc1cc(Cl)ccc12 (configuration not stated),AC50,[14],2.62 µM (active)
NC(=O)c1nc(-c2cccc(-c3cc(F)ccc3OCC(F)(F)C(F)(F)F)c2)n[nH]1,AC50,[5],0.574 µM (active)
